# In PubChem BioAssay (NCATS):
# Records with an inconclusive call do not appear. Calls of active or inactive are those of the source. Unless noted, calls follow the shape of the dose curve; as a rule, active = well fitted curve in either direction with a large enough effect (not every such curve was filed as active); inconclusive = small, poorly fitted or top-dose-only effect, or another doubt; inactive = flat fitted curve, though single readings scatter.
# Assays:
# [1] = target: Lysosomal acid glucosylceramidase (Homo sapiens) (UniProt P04062); assay: Glucocerebrosidase-p2 (AID 348; in the data active = potency below about 10 µM; also: potency is read from the fitted curve at half-maximal effect); conditions: purified GBA, blue fluorogenic substrate, 40 min
# Summary of the method: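 Normal human glucocerebrosidase (0.2 nM) with blue fluorogenic substrate (80 uM final) in citrate/phosphate pH 5.9 with 10mM sodium taurocholate, 0.01% tween-20; 40 min RT, NaOH/glycine stop; fluorescence Ex 365/Em 440; AC50 from a titration from 0.6 nM upwards.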
# [2] = AP1 Signaling Pathway (AID 357); conditions: ME-180 AP-1-bla reporter, EGF-induced, beta-lactamase ratio, 5 h; at 7.69 µM (top of the series) unless noted;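 also: ME-180 reporter cells stimulated with EGF at its EC50 level; % is scaled to controls: 0 for no effect and ±100 for the full control effect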
# Summary of the method: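 Modulation of EGF-driven AP-1 transcription was assessed with a beta-lactamase reporter in ME-180 cells. Compound and EC50 EGF were co-incubated 5 hours at 37 °C before 2.5-hour CCF4 loading at room temperature and dual-emission reading.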
# [3] = target: Cytochrome P450 1A2 (Homo sapiens) (UniProt P05177); assay: p450-cyp1a2 (AID 410; calls by dose curve; also: potency is read from the fitted curve at half-maximal effect;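 as to activity change, negative = inhibition: -100% = full effect of reference inhibitor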); conditions: recombinant CYP1A2, luciferin-ME demethylation, luminescence; series mostly up to 57 µM
# Summary of the method: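 20nM CYP1A2, 100uM Luciferin-ME (=Km), 100mM KPO4; cpd 10 min RT; +NADPH regen, 60 min RT; stop/detect 20 min; luminescence. Normalized to furafylline 57 uM = full inhibition.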
# [4] = NFAT Signaling Pathway (AID 444); conditions: Jurkat NFAT-bla M1, carbachol, beta-lactamase ratio, 5 h; at 7.69 µM (top of the series) unless noted;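 also: carbachol stimulus at about its EC50 of 1 µM final; % is scaled to controls: 0 for no effect and ±100 for the full control effect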
# Summary of the method: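 Jurkat cells carrying an NFAT-driven β-lactamase reporter and co-transfected muscarinic M1 receptor were treated with compound plus carbachol (1 uM final, an EC50 level) for 5 h at 37 °C. CCF4 loading followed for 1 h at RT; 460/530 nm ratio gave %activity.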
# [5] = Stat Signaling Pathway (AID 446); conditions: ME-180 SIE beta-lactamase reporter, IL-6 stimulated, 5 h; at 7.69 µM (top of the series) unless noted;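 also: ME-180 cervical cancer cells given 40 pM IL-6 alongside compound; SIE-controlled beta-lactamase reporter measured as 460/530 nm FRET emission ratio; % is scaled to controls: 0 for no effect and ±100 for the full control effect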
# Summary of the method: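 Emission at 460 and 530 nm (excitation 405 nm) reports SIE-controlled beta-lactamase in ME-180 cells. Cells received compound with 40 pM IL-6 for 5 hrs at 37 C; data scaled between 300 pM IL-6 and 125 nM JAK-inhibitor controls.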
# [6] = target: Glucocorticoid receptor (Homo sapiens) (UniProt P04150); assay: GR-GFP Redistribution (AID 450;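 active = compounds whose dose series gives a full or clear partial fitted curve of increased nuclear translocation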; also: potency is read from the fitted curve at half-maximal effect); conditions: U2OS GR-GFP nuclear translocation, laser cytometry, 2 h
# [7] = target: Glucocorticoid receptor (Homo sapiens) (UniProt P04150); assay: GR-EFC Redistribution (AID 451; calls by dose curve; also: potency is read from the fitted curve at half-maximal effect); conditions: CHO-K1 GR-EFC translocation, beta-gal luminescence, 2 h
# Summary of the method: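 CHO-K1 cells stably expressing nuclear-localized β-gal enzyme acceptor and GR fused C-terminally to the enzyme donor fragment; ligand-driven nuclear translocation restores β-gal by complementation. Compounds titrated up to 46 uM final, 2 h at 37 °C; luminescence read.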
# [8] = target: Mitogen-activated protein kinase 10 (Mus musculus) (UniProt Q61831); assay: JNK3 AlphaScreen Assay (AID 530); conditions: JNK3 lysate, c-Jun phosphorylation; series mostly up to 57.1 µM;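 also: kinase came from lysate of stimulated human HepG2 cells; signal reports phosphorylation of biotinylated GST-cJun 1-79 at Ser73 with 10 µM ATP; % is scaled to controls: 0 for no effect and ±100 for the full control effect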
# Summary of the method: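 Biotinylated GST-cJun(1-79) served as substrate for JNK3 in HepG2 lysates stimulated with IL-1beta and TNF-alpha. ATP was 10 uM final, pH 7.6. Ser73 phosphorylation was quantified by AlphaScreen (680 nm excitation).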
# [9] = target: 3',5'-cyclic-AMP phosphodiesterase 4B (Homo sapiens) (UniProt Q07343); assay: qHTS Assay for Inhibitors of PDE-IV (AID 607; active = well fitted activation curve with a large enough effect in the main read-out, with a control signal flat, not every such curve was filed as active; also: % of control where 0% means no effect); conditions: HEK293 ACTOne CNG channel cells, membrane potential fluorescence; series mostly up to 22.9 µM
# Summary of the method: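 The readout is membrane depolarisation from a cAMP-sensing CNG channel, detected with a potential dye at ex 535/em 590. Cells were HEK293-derived (endogenous PDE-IV) at 1000 cells/well, titrated up to 22.9 uM final.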
# [10] = target: Cytochrome P450 3A4 (Homo sapiens) (UniProt P08684); assay: qHTS Assay for Activators of Cytochrome P450 3A4 (AID 885; active = well fitted curve in the direction sought with a large enough effect; an effect the other way counts as inactive or inconclusive; also: nearly all actives have a fitted effect of over 65% in size); conditions: recombinant CYP3A4, Luciferin-PPXE luminescence, 60 min; series mostly up to 57.1 µM
# Summary of the method: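 Activators are scored by enhanced luminescence from CYP3A4 conversion of luciferin-PPXE (25uM, equal to KM) to luciferin, after 60 min at RT with an NADPH-regenerating system.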
# [11] = Confirmation and Secondary Assay for Modulators of Hemoglobin Beta Chain Splicing at IVS2 654 locus (AID 910; active = well fitted curve in the direction sought with a large enough effect; an effect the other way counts as inactive or inconclusive;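 also: per-well total GFP intensity by laser scanning cytometry after 2-day treatment; % of control where 0% means no effect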); conditions: HeLa EGFP-654 splicing reporter, GFP fluorescence, 48 h; series mostly up to 38.3 µM
# Summary of the method: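 HeLa cells stably carrying EGFP interrupted by mutant beta-globin IVS2-654 intron (CMV-driven) were treated with compound for 2 days at 37C; corrected splicing was scored as total peak GFP intensity per well (488 nm excitation, 500-520 nm emission).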
# [12] = Confirmation and Secondary Assay for Modulators of Hemoglobin Beta Chain Splicing at IVS2 705 locus (AID 930; active = well fitted curve in the direction sought with a large enough effect; an effect the other way counts as inactive or inconclusive;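 also: HeLa cells stably expressing the EGFP-705 splicing reporter; % of control where 0% means no effect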); conditions: HeLa EGFP-705 splicing reporter, GFP fluorescence, 48 h; series mostly up to 38.3 µM
# Summary of the method: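 Restored EGFP fluorescence after 2-day compound exposure reports splicing correction in IVS2-705 EGFP reporter HeLa cells; positive control was 500 nM splice-blocking PNA oligo. Signal measured as well total peak GFP intensity (488 nm excitation).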
# [13] = qHTS Assay for Lipid Storage Modulators (AID 1519; calls by dose curve); conditions: Drosophila S3 cells, BODIPY lipid droplet/cell ratio, laser cytometry, cells loaded with oleic acid; for activity change, negative = inhibition: at 57.5 µM (top of the series)
# Summary of the method: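 Cells seeded at 5,000 per well were treated with compounds over a concentration series and loaded with oleic acid (400 uM, as added). Lipid droplet fluorescence (488 nm excitation, 500-530 nm channel) was read by laser-scanning cytometry and normalized to 20 uM Triacsin C.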
# [14] = Primary qHTS for small molecule stabilizers of the endoplasmic reticulum resident proteome: Secreted ER Calcium Modulated Protein (SERCaMP) assay (AID 1508630; active = well fitted curve in the direction sought with a large enough effect; an effect the other way counts as inactive or inconclusive; also: % is scaled to controls: 0 for no effect and ±100 for the full control effect); conditions: SH-SY5Y GLuc-SERCaMP (Gaussia luciferase released on ER calcium loss) secretion, thapsigargin, luminescence; series mostly up to 38.4 µM
# Summary of the method: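 The SH-SY5Y reporter protocol was run at 3 concentrations up to 38.3 uM (primary) or 11 concentrations (follow-up): 16 h compound, 100 nM thapsigargin for 4 h, then extracellular luciferase luminescence.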
# [15] = target: Cytochrome P450 2C9 (Homo sapiens) (UniProt P11712); assay: qHTS Assay for Inhibitors and Substrates of Cytochrome P450 2C9 (AID 883; active = well fitted curve in the direction sought with a large enough effect; an effect the other way counts as inactive or inconclusive; also: % is scaled to controls: 0 for no effect and ±100 for the full control effect; nearly all actives have a fitted effect of over 60% in size); conditions: recombinant CYP2C9, luciferin-H luminescence, 60 min; series mostly up to 57.1 µM
# Summary of the method: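 Human CYP2C9 (10nM) hydroxylated Luciferin-H (100uM, at its KM) to luciferin in 25mM KPO4. Compound was preincubated 10 min at 37C, then NADPH regeneration started a 60 min reaction at 37C. Luminescence was read after detection reagent, normalized to 57uM sulphaphenazole.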
# [16] = target: Cytochrome P450 2C19 (Homo sapiens) (UniProt P33261); assay: qHTS Assay for Inhibitors and Substrates of Cytochrome P450 2C19 (AID 899; active = well fitted curve in the direction sought with a large enough effect; an effect the other way counts as inactive or inconclusive; also: potency is read from the fitted curve at half-maximal effect; nearly all actives have a fitted effect of over 60% in size); conditions: recombinant CYP2C19, luciferin-H EGE luminescence; series mostly up to 57.1 µM
# Summary of the method: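 Human CYP2C19 (5nM) with Luciferin-H EGE at 10uM (its KM) in 50mM KPO4 was preincubated with compound for 10 min at 37C. NADPH regeneration started a 60 min 37C reaction. Luciferin was read by luminescence, normalized to 57uM ketoconazole.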
# [17] = target: Cytochrome P450 3A4 (Homo sapiens) (UniProt P08684); assay: qHTS Assay for Inhibitors and Substrates of Cytochrome P450 3A4 (AID 884; active = well fitted curve in the direction sought with a large enough effect; an effect the other way counts as inactive or inconclusive; also: potency is read from the fitted curve at half-maximal effect; nearly all actives have a fitted effect of over 50% in size); conditions: recombinant CYP3A4, Luciferin-PPXE luminescence; series mostly up to 57.1 µM
# Summary of the method: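 Luminescent readout of luciferin produced by CYP3A4 (20 nM) dealkylation of Luciferin-PPXE, 25 uM (its KM). NADPH-driven reaction ran 60 min at RT after 10 min compound preincubation; data scaled to 57 uM ketoconazole as 100% inhibition.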
# [18] = qHTS Assay for Identification of Small Molecule Agonists for Hypoxia Response Element Signaling Pathway (AID 914; active = well fitted activation curve with a large enough effect in the signal ratio, with a control signal flat, not every such curve was filed as active; the % refers to the signal ratio; also: % of control where 0% means no effect); conditions: ME-180 (cervical carcinoma) HRE-bla reporter, beta-lactamase ratio, CoCl2, 17 h; activation: stronger effect = higher value
# Summary of the method: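 AC50 values come from titration-series %Activity, taken as the 460/530nm ratio of CCF4 fluorescence (excitation 405nm). CellSensor HRE-bla ME-180 cells were treated 17 hours at 37 C with compound plus an EC50 level of CoCl2.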
# [19] = measured here: cell count channel max response
# [20] = measured here: lipid channel max response
# Sequence of Glucocorticoid receptor (Homo sapiens) (P04150 whole entry, looked up, the tested form may be a part): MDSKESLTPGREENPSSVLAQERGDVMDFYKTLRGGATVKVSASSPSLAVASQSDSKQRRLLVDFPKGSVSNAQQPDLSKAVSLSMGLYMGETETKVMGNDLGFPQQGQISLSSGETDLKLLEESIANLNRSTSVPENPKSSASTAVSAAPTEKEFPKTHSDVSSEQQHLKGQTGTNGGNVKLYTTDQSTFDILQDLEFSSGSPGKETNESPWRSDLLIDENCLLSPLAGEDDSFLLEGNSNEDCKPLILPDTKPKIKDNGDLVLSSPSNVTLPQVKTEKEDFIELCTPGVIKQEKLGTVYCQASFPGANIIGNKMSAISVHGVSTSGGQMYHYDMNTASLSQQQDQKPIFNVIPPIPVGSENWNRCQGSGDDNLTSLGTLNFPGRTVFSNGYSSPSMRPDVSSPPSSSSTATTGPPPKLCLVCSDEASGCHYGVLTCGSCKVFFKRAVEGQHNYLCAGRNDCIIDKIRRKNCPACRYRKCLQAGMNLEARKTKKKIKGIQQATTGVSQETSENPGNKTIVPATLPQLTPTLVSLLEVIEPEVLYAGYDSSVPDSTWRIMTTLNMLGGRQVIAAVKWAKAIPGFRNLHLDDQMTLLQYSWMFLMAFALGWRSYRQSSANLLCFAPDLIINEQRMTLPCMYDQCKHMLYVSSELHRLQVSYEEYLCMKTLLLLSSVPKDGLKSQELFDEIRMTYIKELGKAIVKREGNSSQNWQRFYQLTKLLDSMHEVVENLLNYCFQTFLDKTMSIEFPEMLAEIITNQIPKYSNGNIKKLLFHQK
# Sequence of Lysosomal acid glucosylceramidase (Homo sapiens) (P04062 whole entry, looked up): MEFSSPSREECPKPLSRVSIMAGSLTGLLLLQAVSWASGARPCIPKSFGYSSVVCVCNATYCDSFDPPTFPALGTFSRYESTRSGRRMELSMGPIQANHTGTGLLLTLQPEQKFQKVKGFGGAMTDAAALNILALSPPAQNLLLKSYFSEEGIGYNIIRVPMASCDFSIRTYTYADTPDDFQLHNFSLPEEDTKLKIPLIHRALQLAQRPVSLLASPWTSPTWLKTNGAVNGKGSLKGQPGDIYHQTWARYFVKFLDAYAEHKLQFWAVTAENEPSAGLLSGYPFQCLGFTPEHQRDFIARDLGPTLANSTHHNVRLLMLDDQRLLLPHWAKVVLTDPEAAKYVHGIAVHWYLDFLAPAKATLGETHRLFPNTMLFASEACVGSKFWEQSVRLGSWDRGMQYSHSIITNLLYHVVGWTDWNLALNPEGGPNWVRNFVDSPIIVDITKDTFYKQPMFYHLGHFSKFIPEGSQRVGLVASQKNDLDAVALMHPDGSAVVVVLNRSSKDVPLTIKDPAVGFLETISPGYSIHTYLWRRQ
# Sequence of Cytochrome P450 3A4 (Homo sapiens) (P08684 whole entry, looked up): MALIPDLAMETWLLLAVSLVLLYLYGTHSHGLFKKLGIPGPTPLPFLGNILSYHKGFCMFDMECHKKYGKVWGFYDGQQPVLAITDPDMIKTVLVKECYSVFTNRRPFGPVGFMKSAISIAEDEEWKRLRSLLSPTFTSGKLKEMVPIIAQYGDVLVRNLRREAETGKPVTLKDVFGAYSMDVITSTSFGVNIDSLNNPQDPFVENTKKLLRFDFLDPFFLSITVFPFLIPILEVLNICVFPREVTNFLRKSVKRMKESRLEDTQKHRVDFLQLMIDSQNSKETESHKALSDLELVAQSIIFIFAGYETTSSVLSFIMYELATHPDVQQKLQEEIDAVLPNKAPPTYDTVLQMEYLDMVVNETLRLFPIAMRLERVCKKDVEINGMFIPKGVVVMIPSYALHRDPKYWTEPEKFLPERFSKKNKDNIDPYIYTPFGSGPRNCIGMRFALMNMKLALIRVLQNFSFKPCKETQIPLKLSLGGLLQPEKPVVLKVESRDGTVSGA
# Sequence of Cytochrome P450 1A2 (Homo sapiens) (P05177 whole entry, looked up): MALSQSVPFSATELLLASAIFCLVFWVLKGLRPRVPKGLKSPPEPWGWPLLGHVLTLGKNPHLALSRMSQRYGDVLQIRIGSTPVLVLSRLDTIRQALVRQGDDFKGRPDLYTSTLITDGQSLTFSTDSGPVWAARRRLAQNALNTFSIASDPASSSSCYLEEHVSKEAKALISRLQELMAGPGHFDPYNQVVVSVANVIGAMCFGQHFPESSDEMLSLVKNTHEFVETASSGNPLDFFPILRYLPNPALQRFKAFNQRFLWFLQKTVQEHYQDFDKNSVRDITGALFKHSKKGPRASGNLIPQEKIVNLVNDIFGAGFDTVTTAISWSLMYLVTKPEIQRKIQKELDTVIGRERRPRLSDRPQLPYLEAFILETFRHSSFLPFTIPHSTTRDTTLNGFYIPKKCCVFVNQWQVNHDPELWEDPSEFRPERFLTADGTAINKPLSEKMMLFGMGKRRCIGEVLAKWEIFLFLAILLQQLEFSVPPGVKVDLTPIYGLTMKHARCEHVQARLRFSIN
# Sequence of Cytochrome P450 2C19 (Homo sapiens) (P33261 whole entry, looked up): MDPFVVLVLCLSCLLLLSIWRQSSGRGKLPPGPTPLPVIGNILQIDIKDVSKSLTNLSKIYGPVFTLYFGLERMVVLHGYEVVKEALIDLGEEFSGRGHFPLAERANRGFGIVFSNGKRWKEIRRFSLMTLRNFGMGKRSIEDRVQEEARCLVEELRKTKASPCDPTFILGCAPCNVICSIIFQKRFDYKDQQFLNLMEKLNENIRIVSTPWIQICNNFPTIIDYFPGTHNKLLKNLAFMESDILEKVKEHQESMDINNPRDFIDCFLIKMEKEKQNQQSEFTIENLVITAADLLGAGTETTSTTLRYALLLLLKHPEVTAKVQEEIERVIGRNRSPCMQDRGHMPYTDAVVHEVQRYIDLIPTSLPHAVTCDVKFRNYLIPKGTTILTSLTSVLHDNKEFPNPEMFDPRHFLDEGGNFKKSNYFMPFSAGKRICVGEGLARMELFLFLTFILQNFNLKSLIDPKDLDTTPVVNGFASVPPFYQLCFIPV
# Sequence of 3',5'-cyclic-AMP phosphodiesterase 4B (Homo sapiens) (Q07343 whole entry, looked up): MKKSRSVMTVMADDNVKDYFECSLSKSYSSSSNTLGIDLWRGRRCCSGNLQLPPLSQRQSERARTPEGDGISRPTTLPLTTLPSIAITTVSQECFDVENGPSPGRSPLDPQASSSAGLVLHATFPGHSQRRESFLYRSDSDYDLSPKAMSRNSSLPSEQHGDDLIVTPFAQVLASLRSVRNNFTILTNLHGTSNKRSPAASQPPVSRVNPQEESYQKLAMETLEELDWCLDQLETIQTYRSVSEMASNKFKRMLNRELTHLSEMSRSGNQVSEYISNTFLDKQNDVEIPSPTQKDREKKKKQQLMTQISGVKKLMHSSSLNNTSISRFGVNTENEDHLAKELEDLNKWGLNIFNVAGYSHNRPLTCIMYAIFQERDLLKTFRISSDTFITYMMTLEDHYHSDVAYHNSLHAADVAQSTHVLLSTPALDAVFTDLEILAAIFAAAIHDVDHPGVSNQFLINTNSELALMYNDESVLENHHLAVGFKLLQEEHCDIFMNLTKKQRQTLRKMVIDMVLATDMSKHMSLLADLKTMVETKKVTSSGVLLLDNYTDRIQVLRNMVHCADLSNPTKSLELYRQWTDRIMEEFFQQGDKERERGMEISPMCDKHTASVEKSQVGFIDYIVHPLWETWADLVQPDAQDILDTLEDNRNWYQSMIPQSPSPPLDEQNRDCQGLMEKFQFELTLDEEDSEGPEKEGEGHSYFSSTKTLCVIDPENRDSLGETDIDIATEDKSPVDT
# Sequence of Cytochrome P450 2C9 (Homo sapiens) (P11712 whole entry, looked up): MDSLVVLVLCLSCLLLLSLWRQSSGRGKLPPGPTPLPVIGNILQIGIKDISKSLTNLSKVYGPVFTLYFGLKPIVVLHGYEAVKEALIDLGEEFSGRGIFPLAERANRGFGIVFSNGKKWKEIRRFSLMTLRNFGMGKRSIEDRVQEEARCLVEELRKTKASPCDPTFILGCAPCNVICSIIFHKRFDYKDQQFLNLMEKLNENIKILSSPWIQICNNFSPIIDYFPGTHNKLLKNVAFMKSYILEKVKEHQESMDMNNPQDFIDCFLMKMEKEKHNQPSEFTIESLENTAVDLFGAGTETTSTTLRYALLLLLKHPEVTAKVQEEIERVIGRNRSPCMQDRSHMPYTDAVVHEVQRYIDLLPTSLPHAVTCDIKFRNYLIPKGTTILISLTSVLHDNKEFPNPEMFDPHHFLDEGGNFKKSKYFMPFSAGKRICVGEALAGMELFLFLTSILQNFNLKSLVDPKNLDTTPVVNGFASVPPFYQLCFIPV
Compound,Potency [1],"activity change, negative = inhibition [2]",Potency [3],"activity change, negative = inhibition [4]","activity, negative = inhibition [5]",Potency [6],Potency [7],outcome [8],Potency [9],Potency [10],outcome [11],outcome [12],"activity change, negative = inhibition [13]","max response [13, 19] [%]","max response [13, 20] [%]",Potency [14],Potency [15],Potency [16],Potency [17],activation [18]
Cc1cccc(CNc2ccnc(-c3ccoc3)n2)c1,> 11.4 µM (inactive),0.94% (inactive),2 µM (active),0.371% (inactive),6.16% (inactive),> 46 µM (inactive),> 46 µM (inactive),inactive,inactive,inactive,inactive,inactive,6.91% (inactive),1.7,4.61,inactive,–,–,–,–
CN(C)c1ncc2ncc(=O)n(CCC#N)c2n1,> 11.4 µM (inactive),-12.7% (inactive),12.6 µM (active),3.55% (inactive),-2.2% (inactive),> 9.22 µM (inactive),> 46 µM (inactive),inactive,–,–,–,–,2.4% (inactive),25.3,29.8,inactive,inactive,–,–,–
O=C(Nc1ccccc1)N1CC[C@@]2(CCCN(C(=O)c3ccco3)C2)C1,> 11.4 µM (inactive),-6.95% (inactive),10 µM (active),4.43% (inactive),-3.48% (inactive),–,> 46 µM (inactive),inactive,–,–,–,–,0.607% (inactive),5.04,7.34,inactive,–,–,–,–
Cc1cccc(CNc2ncncc2-c2cccc(C#N)c2)c1,> 11.4 µM (inactive),0.377% (inactive),2.51 µM (active),-8.33% (inactive),14.8% (inactive),> 46 µM (inactive),> 46 µM (inactive),inactive,inactive,inactive,inactive,inactive,4.89% (inactive),9.06,15.9,inactive,–,3.98 µM (active),–,–
Cc1cccc(CNc2ncncc2-c2ccc3c(c2)OCO3)c1,> 11.4 µM (inactive),-0.728% (inactive),0.126 µM (active),-2.79% (inactive),-19.6% (inactive),> 46 µM (inactive),> 46 µM (inactive),inactive,–,inactive,inactive,inactive,12.7% (inactive),7.25,23.1,inactive,–,0.501 µM (active),0.251 µM (active),-16.9% (inactive)
COC(=O)N1CCC2(CCN(Cc3cc(C(F)(F)F)cc(C(F)(F)F)c3)CC2)CC1,> 11.4 µM (inactive),-23.4% (inactive),inactive,-22.9% (inactive),0.155% (inactive),–,> 46 µM (inactive),inactive,–,–,–,–,2.7% (inactive),-2.08,2.77,inactive,–,–,–,–
